This is a sample that favours compounds with a hit; in the whole collection about 3.5% have one here.
FBW7 act – FBW7 E3 ligase activators, primary screen, biochemical, AlphaScreen, human | AlphaScreen FBW7–phospho-cyclin E peptide binding, activator screen | normalized activity (activation), % at 26.1 µM | actives 0.13% (n = 650,000) | AID 1259310, 2017; in the data active = normalized activity above about 1.9%;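 also: purified mutant Fbw7 with reduced substrate affinity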
TEAD-YAP block – TEAD-YAP interaction inhibition, primary screen, TEAD-YAP interaction inhibitor project, luminescence, HEK-TIYL cells; TEAD-Gal4/YAP UAS-luciferase luminescence; inhibition, % at 9.12 µM; actives 1.4% (n = 640,000); AID 1259422, 2018; in the data active = inhibition above about 32%;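 also: 0% = median of test compound wells and 100% = reference inhibitor wells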
GPR151 ag – activators of human GPR151, primary screen, cell-based, PathHunter beta-arrestin, luminescence; actives 1% (n = 650,000); activation, % at 11.2 µM; AID 1508602, 2020; PathHunter beta-arrestin GPR151 cells; in the data active = activation above about 4.9%;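 also: 0% = median of compound wells and 100% = cells with positive control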
Target sequence (Q8TDV0 whole entry, looked up): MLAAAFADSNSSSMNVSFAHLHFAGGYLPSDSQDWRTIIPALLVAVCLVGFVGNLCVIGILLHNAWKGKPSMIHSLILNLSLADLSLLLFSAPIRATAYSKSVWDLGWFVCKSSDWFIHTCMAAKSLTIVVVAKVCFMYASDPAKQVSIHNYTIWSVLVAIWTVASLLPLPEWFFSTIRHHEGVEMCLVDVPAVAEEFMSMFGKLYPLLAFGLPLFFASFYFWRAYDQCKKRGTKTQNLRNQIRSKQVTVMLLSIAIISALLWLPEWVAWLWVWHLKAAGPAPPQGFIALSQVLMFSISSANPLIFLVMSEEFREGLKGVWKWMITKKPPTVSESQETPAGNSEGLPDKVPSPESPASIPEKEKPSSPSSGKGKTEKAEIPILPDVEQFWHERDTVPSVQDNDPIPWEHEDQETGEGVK
MITF primary – MITF inhibitors, primary screen, biochemical, AlphaScreen, human | Microphthalmia-associated transcription factor (Homo sapiens), O75030 | actives 0.91% (n = 650,000) | inhibition, % at 2.6 µM | AID 1259374, 2018 | AlphaScreen MITF homodimerization, bead proximity signal; in the data active = inhibition above about 50%;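 also: 0% = vehicle wells with protein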
GPR151 conf act – GPR151 activators, triplicate retest, confirmation, cell-based, PathHunter beta-arrestin, luminescence. activation, % at 11.2 µM. shares compounds with GPR151 ag. 6,700 tested, under 10 active. GPR151 PathHunter beta-arrestin cells, 90 min; % of EA-reagent control over plate median. AID 1508609, 2020;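 active = mean percent activation across replicates above the confirmation screen cutoff of 4.91%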
GPR119 ag – GPR119 activators in beta-arrestin cells, counter-screen for GPR151 activator project, cell-based, PathHunter beta-arrestin, luminescence, triplicate; 90 min; 0 = compound-well median, 100 = enzyme-acceptor control; AID 1508611, 2020; activation, % at 11.2 µM; shares compounds with GPR151 ag; actives 0.3% (n = 6,700);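 active = mean percent activation in the counterscreen above 29.09%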;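 also: counterscreen on off-target GPR119 to flag nonselective hits from the GPR151 activator screen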
Starred values were filed as active, the others as inactive; x = not tested or not shown; ! = not active in a repeat.

SMILES | FBW7 act | TEAD-YAP block | GPR151 ag | MITF primary | GPR151 conf act | GPR119 ag
CC1CCN(C(=O)CSc2nc3[nH]ncc3c(=O)[nH]2)CC1 | 0 | -5 | 7.7* | 0 | 1 | 10
COc1ccc(CCN2C(=O)CC(C(=O)Nc3ccc(Cl)cc3)SC2=Nc2ccc(F)cc2)cc1OC (stereo unspecified) | 0 | -4 | 5.4* | 13 | 0 | 7
COc1cccc(-c2cc(C(=O)N3CCOCC3)c3ccccc3n2)c1 | 0 | 11 | 0 | -2 | x | x
COC(=O)c1cc(S(=O)(=O)Nc2ccc(C)cc2C)cn1C | 0 | -4 | 1 | 15 | x | x
CCOC(=O)N1CCC(NCCNC(=O)c2ccc(Cl)cc2)CC1 | 0 | 17 | 12* | 33 | 0 | 4
CC(=O)Nc1nc(SCC(C)C)n[nH]1 | 0 | -17 | -1 | 1 | x | x
CCCCC(=O)Nc1cccc(NC(=O)COc2ccc([N+](=O)[O-])cc2)c1 | 0 | 1 | 11* | 9 | -1 | 7
O=C(OCC(=O)N1CCc2ccccc21)c1ccc([N+](=O)[O-])s1 | 0 | 7 | -1 | 1 | x | x
Cc1cc(C)cc(C(=O)Nc2ccc3c(c2)CCCN3S(C)(=O)=O)c1 | 0 | -34 | 7.7* | 3 | 1 | 12
O=C(Nc1ccc2c(c1)OCCO2)c1cc(I)ccc1Cl | 0 | -42 | -2 | 8 | x | x
CCNC(=O)C(=O)NCC1CCCN1S(=O)(=O)c1ccc(C)cc1 (stereo unspecified) | 0 | -2 | 6.2* | -1 | -1 | -3
COc1ccc(-c2nc(C(=O)N3CCN(C)CC3)sc2-c2ccc(OC)cc2)cc1 | 0 | x | 6.7*! | 7 | 2 | 6
Cc1cc(C)nc(N2CCC(C(=O)Nc3ccc(Cl)cc3Cl)CC2)n1 | 0 | -9 | 9.5* | 6 | 0 | 7
Fc1cccc(-c2nn3c(C4COc5ccccc5O4)nnc3s2)c1 (stereo unspecified) | 0 | 3 | 0 | -6 | x | x
O=C(Cn1cnc2sc3c(c2c1=O)CCCC3)NCCc1ccccc1Cl | 0 | -3 | -2 | -1 | x | x
CCCc1nc2ccccc2c(=O)n1-c1c(C)n(C)n(-c2ccccc2)c1=O | 0 | -4 | 6.8* | 4 | 0 | -12
COC(=O)c1ccc2c(=O)n(CCc3ccc(OC)c(OC)c3)c(SCC(=O)Nc3cc(C)on3)nc2c1 | 0 | -2 | 5.8* | -3 | 0 | -8
COC(=O)COc1ccc(S(=O)(=O)Nc2ccc(C(N)=O)cc2)cc1C | 0 | 3 | -1 | -8 | x | x
CCOC(=O)COc1ccc2ccccc2c1/C=N/n1c(C)nc2ccccc2c1=O | 0 | -4 | 5.0* | 7 | -1 | -12
COCCNC(=O)c1ccc2nc(N3CCOCC3)sc2c1 | 0 | 2 | 0 | 24 | x | x
COc1ccc(CCN2C(=O)CC(C(=O)Nc3cccc(C)c3)SC2=Nc2ccc(F)cc2)cc1 (stereo unspecified) | 1 | 4 | 0 | -3 | x | x
CC(=O)N(C)c1ccc(NC(=O)COc2cc(C)cc(C)c2)cc1 | 0 | -2 | 4.9* | -4 | -1 | -10
CC(NC(=O)c1c(F)cccc1F)C(c1cccs1)N1CCN(C)CC1 (stereo unspecified) | 1 | 4 | -1 | 6 | x | x
CC1=C(C(=O)Nc2cccc(C(F)(F)F)c2)C(c2cccs2)C2=C(CCCC2=O)N1 (stereo unspecified) | 0 | 1 | 6.5* | 2 | 0 | 8
O=c1ccn([C@@H]2O[C@H](COP(=O)(O)OP(=O)(O)O)[C@@H](O)[C@H]2O)c(=O)[nH]1 | 0 | 0 | 5.1* | 19 | -1 | -2
SMILES | FBW7 act | TEAD-YAP block | GPR151 ag | MITF primary | GPR151 conf act | GPR119 ag
Cc1ccc(C(=O)Nc2ccc(F)c([N+](=O)[O-])c2)o1 | 0 | 3 | 5.4* | 17 | 0 | -7
COC(=O)c1ccc(NC(=O)/C(=C\c2ccc(OC)c(OC)c2)NC(=O)c2ccc(Cl)cc2)cc1 | 0 | 1 | 7.8* | 4 | 0 | 3
CN(CCc1ccccn1)Cc1ccc(C(=O)NCc2ccccc2Cl)c(=O)[nH]1 | 0 | -4 | -3 | 4 | x | x
CCOC(=O)c1sc(NC(=O)C(C)Sc2nnc(CNC(=O)COc3ccccc3)n2C)c(C(=O)OCC)c1C (stereo unspecified) | 0 | -6 | 1 | -3 | x | x
O=C(CCN1N=C(c2ccccc2)CCC1=O)NCc1ccc2c(c1)OCO2 | 0 | 8 | 7.2* | -1 | 0 | -5
CC(N)(Cc1ccc(O)cc1)C(=O)O (stereo unspecified) | 0 | 4 | 5.2*! | 6 | 0 | 3
COC(=O)CCC(NC(=O)c1ccccc1)C(=O)OC (stereo unspecified) | 0 | -3 | -1 | 4 | x | x
CCC1CCC2(CC1)SCC(=O)N2c1ccc(F)cc1 (stereo unspecified) | 0 | 5 | 6.4* | 9 | 0 | -8
CCCc1ccc(/C(CC#N)=N/NC(=O)OCC)cc1 | 0 | -53 | -1 | 2 | x | x
C=CCn1c(=O)c2c(nc3n2CCCN3c2ccc(CC)cc2)n(C)c1=O | 0 | 16 | 7.4* | 3 | 0 | -4
CC(=O)c1ccc(NC(=O)/C(Cl)=C/c2ccccc2)cc1 | 0 | -1 | -1 | 12 | x | x
CC1=C(C#N)c2nc(N)c(C#N)c(C)c2/C1=C\c1cccs1 | 0 | -7 | 5.4* | -2 | 1 | -1
Cc1ccc(S(=O)(=O)N2CCN3C(=O)[C@H](Cc4ccccc4)NC(=O)[C@H]3C2)cc1 | 0 | 4 | -1 | -8 | x | x
CN(Cc1ccccc1)S(=O)(=O)c1ccc(NS(C)(=O)=O)cc1 | 0 | 2 | 5.7* | 10 | -1 | -11
Cn1c(=O)c2c(nc(NCCO)n2Cc2cccc(Br)c2)n(C)c1=O | 0 | 22 | 0 | 12 | x | x
Cc1cc(C)c(C=Nc2ccccc2C(N)=O)c(C)c1 | 0 | 10 | 1 | -3 | x | x
Cc1nnc(NC(=O)Cn2c3ccccc3c(=O)c3ccccc32)s1 | 0 | 6 | 1 | -2 | x | x
Nc1cccc(-c2cccc(C(=O)NC3CCN(Cc4ccccc4)CC3)n2)c1 | 0 | -2 | 5.3* | 15 | 1 | -5
COc1ccc(CN2CCN(C(=O)c3ccccc3)CC2)cc1Br | 0 | 6 | -2 | 46 | x | x
CCOC(=O)N/N=C\c1ccc(Br)o1 | 0 | -15 | 2 | 21 | x | x
CCOc1ccccc1CN1CCC(n2nccc2NC(=O)C(C)(C)C)CC1 | 0 | -13 | 6.8* | 13 | 0 | 9
Cc1ccc(C2=NS(=O)(=O)N(C)C(C(=O)NCc3ccccn3)=C2)cc1 | 0 | 6 | 6.9* | 12 | 0 | -9
O=C(O)c1ccc(NC(=O)c2cccc(S(=O)(=O)Nc3cccc(F)c3)c2)cc1 | 0 | 0 | 8.7* | -3 | 0 | 4

Screening results from PubChem.
